# Test results taken from PubChem BioAssay (NCI).
# The panel holds about 79,000 compounds, 15% with a hit somewhere; the sample as a whole holds those more often. A number with no mark means an inactive call. The source made the active and inactive calls. No stated cut-off is given here; in the data, active means growth inhibition above about 70%; inactive means the rest.
# What was measured:
# [1] = NCI Yeast Anticancer Drug Screen. Data for the rad52 strain (AID 147);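 further: 0% = growth of vehicle-treated control cultures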; details: S. cerevisiae rad52 mutant growth inhibition, stronger effect = higher value
# How it was run: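 Read-out: growth inhibition versus vehicle-treated controls. Cells were a DNA repair-deficient yeast strain treated with compounds.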
# [2] = NCI Yeast Anticancer Drug Screen. Data for the wt1 strain (AID 149);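 further: 0% = growth of vehicle-treated wt1 cultures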; details: S. cerevisiae wt1 strain (SPY 50644) growth inhibition, stronger effect = higher value
# How it was run: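 wt1 yeast, compound-treated; % growth inhibition vs vehicle control.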
# [3] = NCI Yeast Anticancer Drug Screen. Data for the rad50EPP+ strain (AID 151);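 further: 0% = growth of vehicle-treated control cultures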; details: S. cerevisiae rad50 mutant strain, stronger effect = higher value
# How it was run: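 Growth inhibition read against vehicle controls in rad50EPP+ yeast, a strain altered in DNA damage repair, after compound exposure.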
# [4] = NCI Yeast Anticancer Drug Screen. Data for the mgt1 strain (AID 153); details: S. cerevisiae mgt1 mutant growth inhibition, stronger effect = higher value
# How it was run: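 mgt1 yeast grown with test compound; read-out is growth inhibition versus vehicle-treated cultures.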
# [5] = NCI Yeast Anticancer Drug Screen. Data for the rad50 strain (AID 155);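 further: 0% = growth of vehicle-only cultures of the same strain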; details: S. cerevisiae rad50 strain growth inhibition, stronger effect = higher value
# How it was run: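 Genetically altered yeast (DNA repair pathway); compound treatment; growth inhibition vs vehicle ctrl.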
# [6] = NCI Yeast Anticancer Drug Screen. Data for the mec2-1 strain (AID 157); details: S. cerevisiae mec2-1 strain, stronger effect = higher value
# How it was run: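 Yeast mec2-1 mutant treated with compound. Readout: growth inhibition vs vehicle controls.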
# [7] = NCI Yeast Anticancer Drug Screen. Data for the sgs1 mgt1 strain (AID 161);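 further: 0% = growth of cultures given vehicle only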; details: S. cerevisiae sgs1 mgt1 strain, stronger effect = higher value
# How it was run: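 Genetically altered yeast, compound exposure, growth inhibition relative to vehicle.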
# [8] = NCI Yeast Anticancer Drug Screen. Data for the CLN2oe strain (AID 163);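 further: 0% = growth of vehicle-only control cultures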; details: S. cerevisiae CLN2oe strain, stronger effect = higher value
# How it was run: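 Read-out: yeast growth inhibition, expressed relative to vehicle-only controls. The strain bears an engineered cell-cycle alteration.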
# [9] = NCI Yeast Anticancer Drug Screen. Data for the cln2 rad14 strain (AID 165);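 further: 0% = growth equal to vehicle treated cultures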; details: S. cerevisiae cln2 rad14 strain, stronger effect = higher value
# How it was run: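 cln2 rad14 yeast strain; compound exposure; growth inhibition read vs vehicle controls.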
# [10] = NCI Yeast Anticancer Drug Screen. Data for the bub3 strain (AID 167); details: S. cerevisiae bub3 mutant strain, stronger effect = higher value
# How it was run: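 Yeast carrying a defined mutation is treated with each compound, and growth is compared with that of vehicle-exposed cells to give inhibition.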
# [11] = NCI Yeast Anticancer Drug Screen. Data for the mlh1 strain (AID 171);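 further: 0% = growth of vehicle-treated control cultures of the same strain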; details: S. cerevisiae mlh1 strain growth inhibition, stronger effect = higher value
# How it was run: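 Read-out: growth inhibition versus vehicle controls. Strain: engineered yeast with a defined DNA repair or cell cycle defect, compound-treated.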
# [12] = NCI Yeast Anticancer Drug Screen. Data for the sgs1 strain (AID 173);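 further: 0% = growth of vehicle-only control cultures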; details: S. cerevisiae sgs1 mutant, stronger effect = higher value
# How it was run: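 Read-out: yeast growth inhibition relative to vehicle controls, following compound exposure of a strain with a defined DNA repair/cell cycle alteration.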
# [13] = NCI Yeast Anticancer Drug Screen. Data for the mlh1 rad18 strain (AID 175); details: S. cerevisiae mlh1 rad18 strain growth inhibition, stronger effect = higher value
# How it was run: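 Yeast w/ defined DNA-repair lesions; compound exposure; growth vs vehicle controls → % inhibition.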
# [14] = NCI Yeast Anticancer Drug Screen. Data for the rad18 strain (AID 177); details: S. cerevisiae rad18 mutant growth inhibition, stronger effect = higher value
# How it was run: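 Readout: growth inhibition vs vehicle controls. Cells: genetically altered yeast strain, DNA repair defect.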
# [15] = NCI Yeast Anticancer Drug Screen. Data for the wt2 strain (AID 169);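 further: 0% = growth of vehicle-treated yeast cultures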; details: S. cerevisiae wt2 strain growth inhibition, stronger effect = higher value
# How it was run: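 Read-out: growth inhibition versus vehicle-treated control cultures after compound exposure of the yeast strain.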
# [16] = at 5.0 µM (retest, dose inferred, filed as 0.5)
# [17] = at 50.0 µM (retest, dose inferred, filed as 5.0)
smiles,measurement,setting,value
CCCCCCCCCCCCOCCOCCOCC(N)=O,growth inhibition,[1]; at 1.2 µM,15%
same,growth inhibition,[1]; at 3.7 µM,-11%
same,growth inhibition,[1]; at 11.0 µM,1%
same,growth inhibition,[1]; at 33.0 µM,97% (active)
same,growth inhibition,[1]; at 100.0 µM,96% (active)
same,growth inhibition,[2]; at 1.2 µM,-39%
same,growth inhibition,[2]; at 3.7 µM,-39%
same,growth inhibition,[2]; at 11.0 µM,-41%
same,growth inhibition,[2]; at 33.0 µM,95% (active)
same,growth inhibition,[2]; at 100.0 µM,94% (active)
same,growth inhibition,[3]; at 1.2 µM,-14%
same,growth inhibition,[3]; at 3.7 µM,-20%
same,growth inhibition,[3]; at 11.0 µM,-11%
same,growth inhibition,[3]; at 33.0 µM,10%
same,growth inhibition,[3]; at 100.0 µM,80% (active)
same,growth inhibition,[4]; at 1.2 µM,9%
same,growth inhibition,[4]; at 3.7 µM,-8%
same,growth inhibition,[4]; at 11.0 µM,-10%
same,growth inhibition,[4]; at 33.0 µM,97% (active)
same,growth inhibition,[4]; at 100.0 µM,96% (active)
same,growth inhibition,[5]; at 1.2 µM,6%
same,growth inhibition,[5]; at 3.7 µM,-1%
same,growth inhibition,[5]; [16],36%
same,growth inhibition,[5]; at 11.0 µM,10%
same,growth inhibition,[5]; at 33.0 µM,97% (active)
same,growth inhibition,[5]; [17],36%
same,growth inhibition,[5]; at 50.0 µM,91.2% (active)
same,growth inhibition,[5]; at 100.0 µM,95% (active)
same,growth inhibition,[6]; at 1.2 µM,-6%
same,growth inhibition,[6]; at 3.7 µM,-6%
same,growth inhibition,[6]; [16],39%
same,growth inhibition,[6]; at 11.0 µM,16%
same,growth inhibition,[6]; at 33.0 µM,97% (active)
same,growth inhibition,[6]; [17],29%
same,growth inhibition,[6]; at 50.0 µM,92.5% (active)
same,growth inhibition,[6]; at 100.0 µM,95% (active)
same,growth inhibition,[7]; [16],5%
same,growth inhibition,[7]; [17],98% (active)
same,growth inhibition,[7]; at 50.0 µM,93.3% (active)
same,growth inhibition,[8]; at 1.2 µM,-15%
same,growth inhibition,[8]; at 3.7 µM,-18%
same,growth inhibition,[8]; at 11.0 µM,-13%
same,growth inhibition,[8]; at 33.0 µM,96% (active)
same,growth inhibition,[8]; at 100.0 µM,93% (active)
same,growth inhibition,[9]; [16],61%
same,growth inhibition,[9]; [17],97% (active)
same,growth inhibition,[9]; at 50.0 µM,89.5% (active)
same,growth inhibition,[10]; at 1.2 µM,-6%
same,growth inhibition,[10]; at 3.7 µM,1%
same,growth inhibition,[10]; [16],21%
same,growth inhibition,[10]; at 11.0 µM,-13%
same,growth inhibition,[10]; at 33.0 µM,97% (active)
same,growth inhibition,[10]; [17],97% (active)
same,growth inhibition,[10]; at 50.0 µM,91.5% (active)
same,growth inhibition,[10]; at 100.0 µM,94% (active)
same,growth inhibition,[11]; at 1.2 µM,-12%
same,growth inhibition,[11]; at 3.7 µM,-12%
same,growth inhibition,[11]; at 11.0 µM,6%
same,growth inhibition,[11]; at 33.0 µM,93% (active)
same,growth inhibition,[11]; at 100.0 µM,96% (active)
same,growth inhibition,[12]; at 1.2 µM,-12%
same,growth inhibition,[12]; at 3.7 µM,-15%
same,growth inhibition,[12]; at 11.0 µM,-5%
same,growth inhibition,[12]; at 33.0 µM,96% (active)
same,growth inhibition,[12]; at 100.0 µM,94% (active)
same,growth inhibition,[13]; [16],26%
same,growth inhibition,[13]; [17],43%
same,growth inhibition,[13]; at 50.0 µM,91.1% (active)
same,growth inhibition,[14]; at 1.2 µM,-18%
same,growth inhibition,[14]; at 3.7 µM,-31%
same,growth inhibition,[14]; at 11.0 µM,-18%
same,growth inhibition,[14]; at 33.0 µM,97% (active)
same,growth inhibition,[14]; at 100.0 µM,95% (active)
O=[N+]([O-])c1ccc(S(=O)(=O)Cc2ccccc2)c([N+](=O)[O-])c1,growth inhibition,[1]; at 1.2 µM,6%
same,growth inhibition,[1]; at 3.7 µM,17%
same,growth inhibition,[1]; at 11.0 µM,47%
same,growth inhibition,[1]; at 33.0 µM,89% (active)
same,growth inhibition,[1]; at 100.0 µM,99% (active)
same,growth inhibition,[2]; at 1.2 µM,6%
same,growth inhibition,[2]; at 3.7 µM,9%
same,growth inhibition,[2]; at 11.0 µM,24%
same,growth inhibition,[2]; at 33.0 µM,88% (active)
same,growth inhibition,[2]; at 100.0 µM,99% (active)
same,growth inhibition,[3]; at 1.2 µM,36%
same,growth inhibition,[3]; at 3.7 µM,67%
same,growth inhibition,[3]; at 11.0 µM,87% (active)
same,growth inhibition,[3]; at 33.0 µM,97% (active)
same,growth inhibition,[3]; at 100.0 µM,97% (active)
same,growth inhibition,[4]; at 1.2 µM,10%
same,growth inhibition,[4]; at 3.7 µM,14%
same,growth inhibition,[4]; at 11.0 µM,35%
same,growth inhibition,[4]; at 33.0 µM,98% (active)
same,growth inhibition,[4]; at 100.0 µM,99% (active)
same,growth inhibition,[5]; at 1.2 µM,9%
same,growth inhibition,[5]; at 3.7 µM,14%
same,growth inhibition,[5]; [16],65%
same,growth inhibition,[5]; at 11.0 µM,41%
same,growth inhibition,[5]; at 33.0 µM,87% (active)
same,growth inhibition,[5]; [17],100% (active)
same,growth inhibition,[5]; at 50.0 µM,99.5% (active)
same,growth inhibition,[5]; at 100.0 µM,98% (active)
same,growth inhibition,[6]; at 1.2 µM,12%
same,growth inhibition,[6]; at 3.7 µM,18%
same,growth inhibition,[6]; [16],31%
same,growth inhibition,[6]; at 11.0 µM,39%
same,growth inhibition,[6]; at 33.0 µM,96% (active)
same,growth inhibition,[6]; [17],100% (active)
same,growth inhibition,[6]; at 50.0 µM,99.8% (active)
same,growth inhibition,[6]; at 100.0 µM,99% (active)
same,growth inhibition,[7]; [16],46%
same,growth inhibition,[7]; [17],100% (active)
same,growth inhibition,[7]; at 50.0 µM,99.5% (active)
same,growth inhibition,[8]; at 1.2 µM,-1%
same,growth inhibition,[8]; at 3.7 µM,7%
same,growth inhibition,[8]; at 11.0 µM,21%
same,growth inhibition,[8]; at 33.0 µM,61%
same,growth inhibition,[8]; at 100.0 µM,95% (active)
same,growth inhibition,[9]; [16],7%
same,growth inhibition,[9]; [17],99% (active)
same,growth inhibition,[9]; at 50.0 µM,98.6% (active)
same,growth inhibition,[10]; at 1.2 µM,1%
same,growth inhibition,[10]; at 3.7 µM,6%
same,growth inhibition,[10]; [16],56%
same,growth inhibition,[10]; at 11.0 µM,44%
same,growth inhibition,[10]; at 33.0 µM,85% (active)
same,growth inhibition,[10]; [17],99% (active)
same,growth inhibition,[10]; at 50.0 µM,99.4% (active)
same,growth inhibition,[10]; at 100.0 µM,95% (active)
same,growth inhibition,[15]; at 1.2 µM,7%
same,growth inhibition,[15]; at 3.7 µM,15%
same,growth inhibition,[15]; at 11.0 µM,37%
same,growth inhibition,[15]; at 33.0 µM,98% (active)
same,growth inhibition,[15]; at 100.0 µM,98% (active)
same,growth inhibition,[11]; at 1.2 µM,9%
same,growth inhibition,[11]; at 3.7 µM,17%
same,growth inhibition,[11]; at 11.0 µM,35%
same,growth inhibition,[11]; at 33.0 µM,93% (active)
same,growth inhibition,[11]; at 100.0 µM,99% (active)
same,growth inhibition,[12]; at 1.2 µM,16%
same,growth inhibition,[12]; at 3.7 µM,30%
same,growth inhibition,[12]; at 11.0 µM,65%
same,growth inhibition,[12]; at 33.0 µM,98% (active)
same,growth inhibition,[12]; at 100.0 µM,99% (active)
same,growth inhibition,[13]; [16],65%
same,growth inhibition,[13]; [17],100% (active)
same,growth inhibition,[13]; at 50.0 µM,99.4% (active)
same,growth inhibition,[14]; at 1.2 µM,27%
same,growth inhibition,[14]; at 3.7 µM,57%
same,growth inhibition,[14]; at 11.0 µM,87% (active)
same,growth inhibition,[14]; at 33.0 µM,96% (active)
same,growth inhibition,[14]; at 100.0 µM,99% (active)
